Compound activity from PubChem BioAssay.
T cruzi growth – blocks T. cruzi growth in NIH3T3 culture; T. cruzi beta-gal in NIH3T3, GalScreen luminescence, 90 h; inhibition, % at 8.34 µM; actives 5.9% (n = 77,000); AID 624255;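 active = mean inhibition above about 93%, with at least 55% of replicates each passing it, limit read from the data, passing the limit was not always enough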
C diff HTS – inhibitors of Clostridium difficile growth; AID 1259249; actives 0.25% (n = 86,000); Clostridium difficile clinical isolate growth, OD600, 24 h; hits give low values; growth activity, negative = inhibition, % at 16 µg/mL (by protocol);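 active = mean growth activity at or below -80% and every replicate also at or below -80%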;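 also: 0% = DMSO wells and -100% = levofloxacin 16 µg/mL wells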
Pf Dd2 growth – inhibitors of Plasmodium falciparum Dd2 growth; actives 2.3% (n = 94,000); P. falciparum Dd2 growth, SYBR Green, 72 h; hits give low values; activity change, % at 10 µM; in the data active = activity change below about -80%
* hit, by the source's call; . = not tested or not shown; ! = not active in a repeat. This is a sample that favours compounds with a hit; in the whole collection about 6.8% have one here.

SMILES	T cruzi growth	C diff HTS	Pf Dd2 growth
CCC(=O)NC[C@H]1[C@@H](c2ccc(C3=CCCC3)cc2)[C@H](CO)N1C(=O)C1CC1	55	-1	-4
C[C@H]1CN([C@@H](C)CO)C(=O)Cc2cc(NC(=O)Nc3ccc(F)cc3)ccc2O[C@H]1CN(C)Cc1ccc(C(=O)Nc2ccccc2N)cc1	.	7	-83*
C[C@@H]1CN([C@H](C)CO)C(=O)c2c(c3ccccc3n2C)-c2ccccc2CO[C@@H]1CN(C)S(=O)(=O)c1ccc(C(F)(F)F)cc1	.	2	-86*
CNC[C@@H]1Oc2ccc(NC(=O)Nc3c(C)noc3C)cc2CC(=O)N([C@@H](C)CO)C[C@H]1C	12	2	2
CO[C@@H]1CN(C)C(=O)c2ccc(NS(C)(=O)=O)cc2OC[C@H](C)N(Cc2ccccc2)C[C@H]1C	-73	7	4
C[C@H]1CN([C@@H](C)CO)C(=O)c2c(c3ccccc3n2C)-c2ccccc2CO[C@H]1CN(C)S(=O)(=O)c1ccccc1	65	.	-84*
O=C(Nc1ccc(F)cc1)N1[C@@H]2CNC[C@H]1C2c1ccc(/C=C/c2ccccc2)cc1 (stereo partly specified)	.	-101*!	-9
C[C@@H]1CN([C@@H](C)CO)C(=O)c2c(c3ccccc3n2C)-c2ccccc2CO[C@@H]1CN(C)Cc1ccc(C(F)(F)F)cc1	.	10	-67
O=C(c1ccccc1F)N1C[C@@H]2[C@H](c3ccccc31)[C@H](CO)N2CC1CCCCC1	76	67	5
C[C@H]1CN([C@@H](C)CO)C(=O)c2cccc(NC(=O)C3CCOCC3)c2O[C@H]1CN(C)Cc1ccccc1	3	2	31
C/C=C/c1ccc2c(c1)[C@H]1[C@H](CCN1S(=O)(=O)c1ccccc1C)[C@@H](CO)N2	.	-3	-87*
COc1ccc(NC(=O)Nc2ccc3c(c2)C(=O)N([C@@H](C)CO)C[C@H](C)[C@@H](CN(C)C(=O)Cc2ccccc2)OCCCC[C@@H](C)O3)cc1	68	5	-86*
CCc1cnc(N2[C@H](C#N)[C@H](c3ccc(C4=CCCCC4)cc3)[C@H]2CO)s1	93	-1	-25
O=C([C@H]1[C@H](CO)[C@H]2Cn3c(ccc(-c4cccnc4)c3=O)[C@@H]1N2Cc1ccncc1)N1CCOCC1	42	0	10
CN(C)C(=O)c1ccc(-c2ccc3c(c2)[C@H]2[C@H](CCN2C(=O)C2CCOCC2)[C@H](CO)N3C)cc1	86	0	9
Cc1ccc(-c2ccc3c(c2)O[C@H](CN(C)S(C)(=O)=O)[C@@H](C)CN([C@@H](C)CO)S3(=O)=O)cc1	21	-14	-6
C[C@@H]1CN([C@@H](C)CO)C(=O)c2c(c3ccccc3n2C)-c2ccccc2CO[C@H]1CN(C)Cc1ccc(Cl)c(Cl)c1	.	4	-91*
COc1ccc(NC(=O)Nc2ccc3c(c2)C(=O)N([C@H](C)CO)C[C@@H](C)[C@H](CN(C)S(=O)(=O)c2ccccc2)OCCCC[C@@H](C)O3)cc1	-26	-4	-83*
O=C(Nc1ccccc1)N1CCCCN2[C@H](C1)[C@@H](c1ccc(-c3ccccc3F)cc1)[C@@H]2CO	73	29	-11
Cc1noc(C)c1NC(=O)Nc1ccc2c(c1)C(=O)N([C@H](C)CO)C[C@@H](C)[C@H](CN(C)S(=O)(=O)c1c(C)noc1C)OCCCC[C@H](C)O2	19	-6	-4
CO[C@@H]1CN(C)C(=O)c2cc(NC(=O)Nc3ccc(Cl)c(Cl)c3)ccc2OC[C@H](C)NC[C@H]1C	-61	-98*	-77
C/C=C/c1cnc2c(c1)C(=O)N([C@H](C)CO)C[C@@H](C)[C@H](CN(C)C(=O)Nc1c(C)noc1C)O2	16	-2	28
Cc1ccc(S(=O)(=O)N2CC[C@@H]3[C@@H](CO)N(C)c4ccc(C#Cc5cccnc5)cc4[C@@H]32)cc1	24	1	-44
C[C@@H]1CN([C@H](C)CO)C(=O)c2cc(NC(=O)C3CCCCC3)ccc2O[C@@H](C)CCCCO[C@H]1CN(C)Cc1ccccc1	99	-4	-56
COc1ccc2c3c([nH]c2c1)[C@@H](CO)N(C(=O)Nc1ccc(F)cc1)CC31CCN(S(=O)(=O)c2ccccc2)CC1	.	8	-84*
SMILES	T cruzi growth	C diff HTS	Pf Dd2 growth
COc1cccc(S(=O)(=O)N2C[C@@H]3N[C@H](C2)C3c2ccc(/C=C/c3ccccc3)cc2)c1 (stereo partly specified)	.	-94*!	-67
C[C@@H]1CN([C@@H](C)CO)C(=O)c2cccc(NC(=O)c3nc4ccccc4s3)c2O[C@H]1CN(C)C(=O)Nc1ccc(C(F)(F)F)cc1	88	-1	-90*
O=C(Nc1ccc(F)cc1)N1C[C@@H]2N[C@H](C1)C2c1ccc(/C=C/c2ccccc2)cc1 (stereo partly specified)	.	-100*	-36
Cc1ccc(S(=O)(=O)Nc2ccc3c(c2)C(=O)N([C@H](C)CO)C[C@@H](C)[C@H](CN(C)S(=O)(=O)c2ccc(C)cc2)OCCCC[C@H](C)O3)cc1	91	.	-64
CN1C(=O)c2cc(NC(=O)Cc3cccs3)ccc2OC[C@H]2O[C@H](CC(=O)N[C@@H]3CCN(Cc4ccccc4)C3)CC[C@@H]21	53	1	.
C[C@H](O)C#Cc1ccc([C@@H]2[C@H]3CN(C(=O)c4ccc5c(c4)OCO5)CCCCN3[C@H]2CO)cc1	33	-8	17
C/C=C/c1ccc2c(c1)O[C@H](CN(C)C(=O)c1ccc3c(c1)OCO3)[C@H](C)CN([C@H](C)CO)S2(=O)=O	52	-5	-11
Cc1ccc(S(=O)(=O)N(C)C[C@H]2OCCCC[C@@H](C)Oc3ccc(NC(=O)CCC(F)(F)F)cc3C(=O)N([C@@H](C)CO)C[C@H]2C)cc1	.	.	-53
C[C@@H]1CCCCO[C@@H](CN(C)C)[C@H](C)CN([C@H](C)CO)C(=O)c2cc(NS(=O)(=O)c3ccc(F)cc3)ccc2O1	71	-1	27
C[C@@H]1CCCCO[C@H](CN(C)C)[C@@H](C)CN([C@H](C)CO)C(=O)c2cc(NC(=O)CCCN(C)C)ccc2O1	-18	-1	5
Cc1ccccc1S(=O)(=O)NCC[C@@H]1CC[C@@H](NC(=O)Nc2cccc(F)c2)[C@H](CO)O1	-24	-10	-19
CN(C)CC(=O)N1CCCCN2[C@H](C1)[C@@H](c1ccc(-c3cccnc3)cc1)[C@@H]2CO	65	7	-30
O=C(Nc1cc(F)ccc1F)N[C@H]1CC[C@@H](CC(=O)N2CCc3ccccc3C2)O[C@H]1CO	-64	.	-1
CN1C(=O)c2cc(NC(=O)Nc3cccc(Cl)c3)ccc2OC[C@H]2O[C@@H](CC(=O)NCCc3ccncc3)CC[C@@H]21	-9	0	-15
CN(C)C(=O)[C@@H]1[C@@H](CO)[C@@H]2Cn3c(ccc(C4=CCCC4)c3=O)[C@H]1N2C(=O)c1ccccc1	27	1	1
Cc1noc(C)c1S(=O)(=O)Nc1ccc2c(c1)C(=O)N([C@@H](C)CO)C[C@@H](C)[C@H](CN(C)S(=O)(=O)c1ccc(F)cc1)O2	9	8	-85*
COc1ccc2c3c(n(C)c2c1)[C@@H](CO)N(S(=O)(=O)c1ccc(C)cc1)CC31CCN(C)CC1	.	-5	-59
COc1ccc2c3c(n(C)c2c1)[C@@H](CO)N(C(=O)C1CC1)CC31CN(C(=O)Nc2cccc(F)c2)C1	.	-11	-88*
